In PubChem BioAssay (NCATS):
Records with an inconclusive call do not appear. Activity calls are given as the source filed them. Calls come from the whole dose curve; as a rule, active = well fitted inhibition curve with a large enough effect; inconclusive = small, poorly fitted or top-dose-only effect; inactive = flat fitted curve, though single readings scatter.

Experiments:
[1] = system: CRL-7250; test: Cytotoxic Profiling of Annotated Libraries Using Quantitative High-Throughput Screening (AID 1296008); conditions: Five cell lines viability, CellTiter-Glo ATP luminescence, 48-72 h; max response: hits give low values; for max response: % is set by controls: 0 for no effect and ±100 for the full control effect
In short: (§1)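 Cytotoxicity was measured as CellTiter-Glo ATP luminescence, read after 10 min at room temperature. Compound treatment of the cells lasted 48 or 72 hr at 37 degrees Celsius in a qHTS format.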

[2] = system: HEK293; test: as above; conditions: Five cell lines viability, CellTiter-Glo ATP luminescence, 48-72 h; max response: hits give low values
In short: as §1

[3] = system: HaCat; test: as above; conditions: Five cell lines viability, CellTiter-Glo ATP luminescence, 48-72 h; max response: hits give low values
In short: as §1

[4] = system: KB-3-1; test: as above; conditions: Five cell lines viability, CellTiter-Glo ATP luminescence, 48-72 h; max response: hits give low values
In short: as §1

[5] = system: NIH3T3; test: as above; conditions: Five cell lines viability, CellTiter-Glo ATP luminescence, 48-72 h; max response: hits give low values
In short: as §1

[6] = system: HACAT; test: qHTS assay to identify novel small-molecules to repurpose for Merkel cell carcinoma treatment (AID 1296009); conditions: MCC and control cell lines, CellTiter-Glo viability, 72 h; at 44.8 µM (top of the series) unless noted
In short: (§2)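 72 hr, 37 degree celsius; NPC 8-pt / MIPE 11-pt dose response; compound pinned in DMSO; CellTiter-Glo, 10 min RT, luminescence; normalized to no-cell and DMSO controls.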

[7] = system: HEK293T; test: as above; conditions: MCC and control cell lines, CellTiter-Glo viability, 72 h; series mostly up to 44.8 µM
In short: as §2
Note: nearly all actives have a fitted effect of over 60% in size.

O=C(O)[C@H]1CCCC[C@H]1C(=O)N1CCc2ccccc2[C@H]1CN1C(=O)c2ccccc2C1=O
inactive: max response [1] 1.46% | outcome [2] | outcome [3] | outcome [4] | max response [5] 2.69% | outcome [6] | Potency [7]

CC(C)CC(=O)O[C@@H]1OC=C(CO[C@@H]2O[C@H](CO[C@@H]3O[C@H](CO)[C@@H](O)[C@H](O)[C@H]3O)[C@@H](O)[C@H](O)[C@H]2O)[C@H]2C[C@H](O)[C@@H](CO)[C@@H]12
inactive: max response [1] 4.5% | outcome [2] | outcome [3] | outcome [4] | max response [5] 0.598% | outcome [6] inactive [at 17.4 µM] | Potency [7]

CC(=O)O[C@@H]1[C@H]2[C@@H](OC(=O)c3ccccc3)[C@@H](C)C[C@]2(O)[C@H](OC(C)=O)[C@@]2(C)[C@@H]3CC(C)(C)C(=O)[C@]3(OC(C)=O)C[C@@]12C
inactive: outcome [1] | outcome [2] | outcome [3] | outcome [4] | max response [5] 4.53% | outcome [6] inactive [at 17.4 µM] | Potency [7]

C[C@H]1CN(C[C@H](Cc2ccccc2)C(=O)NCC(=O)O)CC[C@@]1(C)c1cccc(O)c1
inactive: max response [1] -8.36% | outcome [2] | outcome [3] | outcome [4] | outcome [5] | outcome [6] | Potency [7]

CC1(C)CC[C@]2(C(=O)O)CC[C@]3(C)C(=CCC4[C@@]5(C)C[C@H](O)[C@H](O[C@@H]6OC[C@H](O)[C@H](O)[C@H]6O)[C@@](C)(CO)C5CC[C@]43C)[C@@H]2C1 (some centres undefined)
inactive: outcome [1] | outcome [2] | outcome [3] | outcome [4] | max response [5] 2.89% | outcome [6] inactive [at 17.4 µM] | Potency [7]

CC1=CC(=O)C2C(C)(C)CCCC2(C)C12CCC1(COC(=O)C1)O2 (centres undefined)
inactive: max response [1] -1.45% | outcome [2] | outcome [3] | max response [4] 5.32% | max response [5] -3.33% | outcome [6] | Potency [7]

Clc1ccc2c(c1)C1=NCCN1c1c(-c3noc(C4CC4)n3)ncn1-2
inactive: outcome [1] | outcome [2] | outcome [3] | outcome [4] | outcome [5] | outcome [6] | Potency [7]

C[C@@H]1O[C@@H](O[C@H]2[C@H](OC(=O)[C@]34CCC(C)(C)C[C@H]3C3=CCC5[C@@]6(C)C[C@H](O)[C@H](O[C@@H]7O[C@H](CO[C@@H]8OC[C@H](O)[C@H](O)[C@H]8O)[C@@H](O)[C@H](O)[C@H]7O)C(C)(C)C6CC[C@@]5(C)[C@]3(C)C[C@H]4O)OC[C@@H](O)[C@@H]2O)[C@H](O)[C@H](O[C@@H]2OC[C@](O)(CO)[C@H]2O)[C@H]1O[C@@H]1OC[C@H](O)[C@H](O[C@@H]2OC[C@@H](O)[C@H](O)[C@H]2O)[C@H]1O (some centres undefined)
inactive: max response [1] -6.86% | outcome [2] | outcome [3] | outcome [4] | max response [5] -1.57% | outcome [6] inactive [at 9.27 µM] | outcome [7] inactive [at 9.27 µM]

C=CC1(C)C=C2C(=O)CC3C(C)(C)CCCC3(C(=O)O)C2(O)CC1 (centres undefined)
inactive: outcome [1] | outcome [2] | outcome [3] | outcome [4] | max response [5] -3.47% | outcome [6] | Potency [7]

CCCCCCc1cccc(NC(=O)[C@H](N)CCP(=O)(O)O)c1
inactive: outcome [1] | outcome [2] | outcome [3] | outcome [4] | max response [5] -1.22% | outcome [6] inactive [at 9.27 µM] | outcome [7] inactive [at 9.27 µM]

O=C(O[C@H]1[C@@H]2C[C@@H]3OC[C@@](O)([C@H]2[C@H](O[C@@H]2O[C@H](CO)[C@@H](O)[C@H](O)[C@H]2O)O3)[C@@H]1O)c1ccccc1
inactive: outcome [1] | outcome [2] | outcome [3] | outcome [4] | outcome [5] | outcome [6] inactive [at 17.4 µM] | Potency [7]

CC(C)C(C#N)O[C@@H]1O[C@H](CO[C@@H]2OC[C@](O)(CO)[C@H]2O)[C@@H](O)[C@H](O)[C@H]1O (some centres undefined)
inactive: max response [1] 0.582% | outcome [2] | outcome [3] | max response [4] 5.78% | max response [5] 3.22% | outcome [6] | Potency [7]

COc1ccc(/C=C/C(=O)O[C@@H]2[C@@H](OC(C)=O)[C@@H](OC(C)=O)[C@H](O[C@H]3[C@@H]4C=CO[C@@H](O[C@@H]5O[C@H](CO)[C@@H](O)[C@H](O)[C@H]5O)[C@@H]4[C@@]4(CO)O[C@@H]34)O[C@H]2C)cc1O
inactive: max response [1] 3.11% | outcome [2] | outcome [3] | max response [4] 9.42% | max response [5] 3.23% | outcome [6] inactive [at 17.4 µM] | Potency [7]

C=CC(C)(C)C12CC3C(=O)NC(Cc4cnc[nH]4)C(=O)N3C1Nc1ccccc12 (centres undefined)
inactive: max response [1] -2.57% | outcome [2] | outcome [3] | outcome [4] | outcome [5] | outcome [6] | Potency [7]

CC1CC(O)CC(C)(C)C1(O)CCO (centres undefined)
inactive: max response [1] -5.35% | outcome [2] | outcome [3] | outcome [4] | max response [5] 0.3% | outcome [6] inactive [at 92 µM] | Potency [7]

CC(C)=CCC/C(C)=C/CC/C(C)=C/CC[C@]1(C)CCc2cc(O)cc(C)c2O1
inactive: max response [1] 3.81% | outcome [2] | outcome [3] | max response [4] 1.67% | max response [5] 1.13% | outcome [6] inactive [at 17.4 µM] | Potency [7]

Cc1[nH]cnc1C1CCN(c2nc3cccc4c3n2CCC4=O)CC1
inactive: outcome [1] | outcome [2] | outcome [3] | max response [4] 2.43% | outcome [5] | outcome [6] | Potency [7]

CC(O)C(O)/C=C/C=C/C(=O)O[C@@H]1C=C2COC(=O)[C@]2(O)[C@@]2(C)CCCC(C)(C)C12 (some centres undefined)
inactive: max response [1] 3.05% | outcome [2] | outcome [3] | max response [4] 8.55% | outcome [5] | outcome [6] inactive [at 17.4 µM] | Potency [7]

CCOC(=O)[C@H](CCc1ccccc1)N[C@@H](C)C(=O)N1C2CCCCC2C[C@H]1C(=O)O (some centres undefined)
inactive: outcome [1] | outcome [2] | outcome [3] | max response [4] 6.12% | outcome [5] | outcome [6] | Potency [7]

C[C@@H]1O[C@@H](O[C@@H]2[C@@H](O)[C@H](O[C@@H]3[C@@H](O)[C@@H](O)[C@H](O[C@H]4[C@H](OC(=O)[C@]56CCC(C)(C)C[C@H]5C5=CCC7[C@@]8(C)C[C@H](O)[C@H](O[C@@H]9O[C@@H](C)[C@H](O)[C@@H](O)[C@H]9O)[C@@](C)(CO)C8CC[C@@]7(C)[C@]5(C)C[C@H]6O)O[C@H](C)[C@H](O)[C@@H]4O)O[C@H]3C)OC[C@H]2O)[C@H](O)[C@H](O)[C@H]1O (some centres undefined)
inactive: max response [1] 4.2% | outcome [2] | outcome [3] | outcome [4] | outcome [5] | outcome [6] inactive [at 9.27 µM] | outcome [7] inactive [at 9.27 µM]

OC[C@H]1O[C@@H](Oc2cc(O)cc(/C=C/c3ccc(O)cc3)c2)[C@H](O)[C@@H](O)[C@@H]1O
inactive: outcome [1] | outcome [2] | outcome [3] | outcome [4] | outcome [5] | outcome [6] | Potency [7]

OC[C@H]1O[C@@H](Oc2ccc3c(c2)OC[C@H]2c4cc5c(cc4O[C@@H]32)OCO5)[C@H](O)[C@@H](O)[C@@H]1O
inactive: max response [1] -1.83% | outcome [2] | outcome [3] | outcome [4] | max response [5] 0.631% | outcome [6] inactive [at 17.4 µM] | Potency [7]

CC(C)(O)C1CCC2(C)C3C(O)C4C(C13)C42CO (centres undefined)
inactive: outcome [1] | outcome [2] | outcome [3] | max response [4] 9.17% | max response [5] 0.322% | outcome [6] | Potency [7]

CC1=C2C3OC(=O)C(C)C3(O)CCC2(C)CCC1=O (centres undefined)
inactive: max response [1] -29.1% | outcome [2] | outcome [3] | outcome [4] | outcome [5] | outcome [6] | Potency [7]

COc1ccc2cc(OCC3(C(=O)O)CN(C(=O)c4ccc(F)cc4)C3)ccc2c1
inactive: outcome [1] | outcome [2] | outcome [3] | max response [4] 1.45% | outcome [5] | outcome [6] | Potency [7]

CC(=O)OC1C(O)C(C)=C(CCC(C)CC(=O)O)C2(C)CCCC(C)(C)C12 (centres undefined)
inactive: outcome [1] | outcome [2] | outcome [3] | max response [4] 0.797% | outcome [5] | outcome [6] | Potency [7]

COc1cc([C@H]2OC[C@]3(OC(C)=O)[C@@H](c4ccc(O[C@@H]5O[C@H](CO)[C@@H](O)[C@H](O)[C@H]5O)c(OC)c4)OC[C@H]23)ccc1O
inactive: outcome [1] | outcome [2] | outcome [3] | outcome [4] | max response [5] 4.83% | outcome [6] inactive [at 17.4 µM] | Potency [7]

COc1ccc(C2=CC(=O)OC2Cc2ccc(O)cc2)c(O)c1 (centres undefined)
inactive: outcome [1] | outcome [2] | outcome [3] | max response [4] 6.42% | max response [5] 1.17% | outcome [6] | Potency [7]

CN1CCC(c2c[nH]c3ccc(NC(=O)c4ccc(F)cc4)cc23)CC1
inactive: max response [1] -9.85% | outcome [2] | outcome [3] | max response [4] 7.4% | max response [5] -0.678% | outcome [6] | Potency [7]

CC(=O)N(O)CCCCCN1C(=O)CCC1=O
inactive: outcome [1] | outcome [2] | outcome [3] | max response [4] 2.57% | outcome [5] | outcome [6] | Potency [7]

C=C1CCC(OC(C)=O)C2(C)CC3(O)OC(=O)C(C)=C3CC12 (centres undefined)
inactive: max response [1] -6.35% | outcome [2] | outcome [3] | max response [4] 4.81% | max response [5] -2.74% | outcome [6] | Potency [7]

COC1C=C([C@@H]2CC=C3[C@@]4(C)C(CC[C@]32C)[C@@]2(C)C=CC(=O)C(C)(C)C2C[C@H]4OC(C)=O)C(=O)O1 (some centres undefined)
inactive: outcome [1] | outcome [2] | outcome [3] | max response [4] -0.943% | outcome [5] | outcome [6] inactive [at 17.4 µM] | Potency [7]
